Here are results for 40 molecules from PubChem BioAssay (Tox21).

Where “and” joins values, the source holds several entries; their conditions need not be identical. Equal values may be shown once. Inconclusive results are not listed. A structure can be active in one record and inactive in another. Calls of active or inactive are those of the source. Calls come from the whole dose curve; as a rule, active = well fitted activation curve with a large enough effect in the repeat runs; inconclusive = weak or mixed curves; inactive = no such curve, though single readings can be large or run the other way.
% is set by controls: 0 for no effect and ±100 for the full control effect; potency is the fitted concentration of half-maximal effect.

Sequence of Nuclear receptor subfamily 1 group I member 2 (Homo sapiens) (O75469 whole entry, looked up): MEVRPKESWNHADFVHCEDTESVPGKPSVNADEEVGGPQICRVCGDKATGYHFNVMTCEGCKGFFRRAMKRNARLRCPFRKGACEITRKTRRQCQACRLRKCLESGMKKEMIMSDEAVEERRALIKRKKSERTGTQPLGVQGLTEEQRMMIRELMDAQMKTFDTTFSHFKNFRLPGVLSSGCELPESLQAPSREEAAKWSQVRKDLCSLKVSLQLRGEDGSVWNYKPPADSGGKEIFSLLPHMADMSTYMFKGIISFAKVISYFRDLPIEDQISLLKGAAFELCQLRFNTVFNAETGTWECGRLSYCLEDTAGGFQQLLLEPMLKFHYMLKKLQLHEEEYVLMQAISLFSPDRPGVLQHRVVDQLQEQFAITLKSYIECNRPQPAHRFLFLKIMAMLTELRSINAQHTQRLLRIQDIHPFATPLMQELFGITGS

The target of the test is Nuclear receptor subfamily 1 group I member 2 (Homo sapiens) (UniProt O75469). The experiment in a line: Human pregnane X receptor (PXR) small molecule agonists, qHTS assay (AID 1346982). Note: nearly all actives have a fitted effect of over 35% in size. Particulars: PXR-Luc HepG2, CYP3A4 luciferase reporter, 24 h; series mostly up to 92.4 µM; activation: at the top concentration. An excerpt:
National Center for Advancing Translational Sciences [NCATS]
NIH Chemical Genomics Center [NCGC]
U.S. Environmental Protection Agency [EPA]
National Institutes of Environmental Health Sciences [NIEHS]
National Toxicology Program [NTP]
The human pregnane X receptor (hPXR) regulates the expression of several drug metabolizing enzymes and induction of these proteins is a major mechanism for developing drug resistance in cancer. One such key enzyme catalyzing the drug metabolism is cytochrome P450 3A4 (CYP3A4). Changes in CYP3A4 expression affect drug metabolism, thereby reducing the therapeutic efficacy and altering toxicological response to a drug and which finally causes adverse drug interaction. To screen Tox21 libraries for compounds that activate hPXR-mediated CYP3A4 gene expression, PXR-Luc HepG2 cells were used.
PXR-Luc HepG2 cells were dispensed at 2,000 per well in 5uL of assay medium containing 5% charcoal-stripped FBS into white solid bottom 1536-well plates (Corning Life Sciences, Corning, NY) using a Multidrop Combi (Thermo Scientific, Waltham, MA) dispenser. The assay plates were incubated at 37 C and 5% CO2 for 5hr, and then 23nL of compounds dissolved in DMSO and positive control were transferred using a Pintool station (Wako, San Diego, CA). The assay plates were incubated at 37C and 5% CO2 for 24hr. For luciferase read, 4uL of ONE-Glo reagent (Promega Corporation, Madison, WI) was added to each well of the assay plates using Flying Reagent Dispenser (FRD, Aurora Discovery, San Diego, CA) and incubated the assay plates at room temperature for 30min. The luminescence signal was quantified using a ViewLux plate reader (Perkin Elmer, Shelton, CT).
In general terms: In qHTS, concentration-response curves come from the screen itself.
As for `c1cc[c]([Sb]([c]2ccccc2)[c]2ccccc2)cc1`, the Potency was 54.5 µM (active). With `CNC(C)Cc1ccc2c(c1)OCO2` (stereo not given), the “activation” value is -5.34% (inactive). For `CC(=[OH+])/C=C(/C)[O-].CC(=[OH+])/C=C(\C)[O-].CC(=[OH+])/C=C(\C)[O-].[Al]`, the “activation” value was 4.7% (inactive). In the case of `CC(C)C(=O)Cl`, the “activation” value was 5.21% (inactive).

As for `Oc1ccc(C(c2ccc(O)cc2)(C(F)(F)F)C(F)(F)F)cc1`, the Potency was 24.2 µM (active) and 27.3 µM (active). As to `C[C@H]1O[C@@H](O[C@H]2[C@@H](O)C[C@H](O[C@H]3[C@@H](O)C[C@H](O[C@H]4CC[C@@]5(C)[C@H](CC[C@@H]6[C@@H]5CC[C@]5(C)[C@@H](C7=CC(=O)OC7)CC[C@]65O)C4)O[C@@H]3C)O[C@@H]2C)C[C@H](O)[C@@H]1O`, the “activation” value was -6.62% [at 42.5 µM] (inactive). In the case of `CC(C)(C)OO`, the “activation” value is 8.67% (inactive). With `Clc1ccc(CCC(Cn2ccnc2)Sc2c(Cl)cccc2Cl)cc1` (stereo not given), the Potency is 4.22 µM (active).

As to `C[As+](C)(C)CC(=O)[O-]`, the “activation” value was 13.1% (inactive).

Consider `N#CSCSC#N`, for which the Potency is 22.2 µM (active) and 19.1 µM (active). As to `COc1ccc(OC)c(C=O)c1`, the “activation” value was -4.96% (inactive). Consider `COC12CC[C@@]3(C[C@@H]1C(C)(O)C(C)(C)C)[C@H]1Cc4ccc(O)c5c4[C@@]3(CCN1CC1CC1)[C@H]2O5` (stereo not given in full), for which the Potency is 3.04 µM (active). Consider `OC(Cc1ccccc1Cl)(Cn1cncn1)C1(Cl)CC1` (stereo not given), for which the Potency was 34.4 µM (active). On to `O=[N+]([O-])c1ccc(Oc2ccc(C(F)(F)F)cc2[N+](=O)[O-])cc1`, for which the Potency is 17.2 µM (active). With `O=C(O)C1C2CCC(O2)C1C(=O)O` (stereo not given), the “activation” value is 25.7% (inactive).

Take `CCCOCC(=Nc1ccc(Cl)cc1C(F)(F)F)n1ccnc1`: the Potency is 24.3 µM (active). Same read-out and setting: with `CCC[CH2][Sn]([CH2]CCC)([CH2]CCC)[O]C(=O)c1ccccc1` the figure was 0.486 µM (active); with `ClC(Cl)=C(c1ccc(Cl)cc1)c1ccc(Cl)cc1`, 62.6 µM (active) and 48.6 µM (active). With `CCCCCCCCCBr`, the “activation” value was 3.41% (inactive).

As to `Clc1ccc(C(c2ccccc2Cl)C(Cl)(Cl)Cl)cc1` (stereo not given), the Potency was 34.6 µM (active) and inactive. With `CCCCCCCCCCCCBr`, the “activation” value is 8.38% (inactive).

Turning to `Cc1c(Cl)c(=O)oc2cc(OP(=O)(OCCCl)OCCCl)ccc12`, the Potency is 11.9 µM (active). For `c1ccc2c(c1)OCC(C1=NCCN1)O2` (stereo not given), the Potency is 11.9 µM (active). Consider `CCOP(=S)(OCC)SCS(=O)(=O)CC`, for which the “activation” value was 20.9% (inactive).

Take `Cc1ccc(C(=O)Cl)cc1`: the “activation” value is -4.22% (inactive). Regarding `CC(C)CCCCCCCOP(=O)(Oc1ccccc1)Oc1ccccc1`, the Potency was 6.89 µM (active). Regarding `OC(c1ccc(Cl)cc1)(c1ccc(Cl)cc1)C(Cl)(Cl)Cl`, the Potency is 24.3 µM (active). `O=[N+]([O-])c1c2ccccc2cc2ccccc12`: the Potency is 21.7 µM (active).

For `BrCC(Br)c1ccccc1` (stereo not given), the “activation” value is 6.86% (inactive). `C[CH2][Hg][N]1C(=O)C2C(C1=O)C1(Cl)C(Cl)=C(Cl)C2(Cl)C1(Cl)Cl` (stereo not given): the activation was -20.9% [at 19 µM] (inactive). With `CC(Cc1ccc(C(C)(C)C)cc1)CN1C[C@@H](C)O[C@@H](C)C1` (stereo not given in full), the Potency was 30.6 µM (active). In the case of `CC(=O)OC1(c2ccccc2)CCN(CCc2ccccc2)CC1`, the Potency was 11.1 µM (active). For the molecule `Nc1ccccc1C(=O)OC/C=C/c1ccccc1`, the Potency is 21.7 µM (active).

`N#C/C=C/C#N`: the Potency was 64 µM (active). In the case of `Cl/C=C\CCl`, the “activation” value is 5.36% (inactive).

`O=c1ssc(Cl)c1Cl`: the Potency was 27.3 µM (active).

As for `CN(C)C1CSSSC1`, the Potency is 61.1 µM (active). For `C1CCC2CCCCC2C1` (stereo not given), the “activation” value is -2.43% (inactive). Consider `CCOc1cc(C(C)(C)C)ccc1C1COC(c2c(F)cccc2F)=N1` (stereo not given), for which the Potency is 37.1 µM (active). As to `CCCCCCCCCCCCCCCCCCn1cc[n+](C)c1`, the “activation” value was -11.9% (inactive).
